In PubChem BioAssay (NCI):
This is part of a sample that, as a whole, favours compounds with a hit. Of some 83,000 tested, about 20% had one in any assay.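 Negative percent growth values reflect cell death: -40 means 40% of the cells present at the start died, and -100 means all died.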 Values without a mark were called inactive. Active and inactive are the calls of the source. Rule for the calls: active = growth percent below 10; inactive = the rest.

System: T-47D breast
Assay: NCI-60 one-dose screen, 48 h (100 = growth as untreated, 0 = no growth, -100 = all killed)
Conditions: 10 µM unless noted

| SMILES | growth |
| --- | --- |
| Cc1csc(/N=C(N)/N=C(\N)c2cccc(Br)c2)n1 | 74.3% |
| Clc1ccc2[nH]cc(-c3nn4cc(-c5ccncc5)nc4s3)c2c1 | 6.38% (active) |
| NS(=O)(=O)c1ccc(Nc2nc(Nc3ccccc3)nc(N3N=C(c4ccc(Cl)cc4)CC3c3ccc(Cl)cc3)n2)cc1 (stereo not given) | 51.3% |
| NC1[C@H]2CN(c3cnc(C(=O)Nc4cc(F)cc5cccnc45)cn3)C[C@@H]12 (stereo not given in full) | 32.4% |
| Cn1ncc2c(C(=O)c3ccc(F)cc3)nc(C(C)(C)C)nc21 | 102% |
| COc1ccc(C2c3[nH]c4ccc(Cl)cc4c3CCN2c2oc(CO)nc2C#N)cc1 (stereo not given) | 43.1% |
| Cc1ccc(Nc2nc(SC(C)C)nc(-c3ccccc3)c2C#N)cc1 | 88.4% |
| O=C1CSC(c2cn(-c3ccccc3)nc2-c2ccc(Cl)cc2)N1c1ccccc1 (stereo not given) | 102% |
| O=C1Nc2ccc(F)cc2/C1=C\C(=O)c1ccc(NS(=O)(=O)c2ccccc2)cc1 | 96.7% |
| COc1ccc2[nH]cc(-c3nn4cc(-c5ccncc5)nc4s3)c2c1 | 7.81% (active) |
| CC1=C(C)C(=O)C(Nc2ccc(C)cc2)=C(Br)C1=O | 15.7% |
| CC(Nc1ncnc2ccc(-c3cnc4cnccn34)cc12)c1ccccc1 (stereo not given) | 17.5% |
| Cc1ccc2c(n1)C(=O)C(Cl)=C(Nc1ccc(C(=O)OC(C)(C)C)cc1)C2=O | -8.23% [9.25 µM] (active) |
| CCOC(=O)c1c(NC(=O)c2cccc(C(F)(F)F)c2)sc2c1CCC(=O)C2 | 17.8% |
| C/C(=N\NC(=O)/C=C/CC(=O)O)c1nnn(-c2ccc([N+](=O)[O-])cc2)c1C | 98.9% |
| Cc1[nH]c(C(=O)Nc2ccccc2OCc2cccc(C(=O)NC3CCNC3)c2)c(Cl)c1Cl (stereo not given) | 53.9% |
| N#Cc1nc(-c2ccccc2)oc1N1CCC(C2(C(F)(F)F)N=N2)CC1 | 95.6% |
| CNC(=O)c1cc(-n2ccc3cc(NC(=O)Nc4ccc(N5CCN(C)CC5)c(C(F)(F)F)c4)ccc32)ccn1 | 87.4% |
| NS(=O)(=O)c1nnc(/N=C/c2c(O)[nH]c3ccccc23)s1 | 85.2% |
| C#C[C@]1(O)CC[C@H]2[C@@H]3CC=C4c5sc(NCc6ccccc6)nc5CC[C@]4(C)[C@H]3CC[C@@]21C | 65.8% |

| SMILES | growth |
| --- | --- |
| CCOC(=O)c1c(NC(=O)c2ccc(C(F)(F)F)cc2)sc2c(CN3CCN(C)CC3)c(O)ccc12 | -35% (active) |
| CC(Nc1c(C#N)cnc2ccc(-c3cncc(-c4n[nH]c(=O)o4)c3)cc12)c1ccccc1 (stereo not given) | 13.1% |
| Cc1ccc(-c2cc3nc(C(Cl)Cl)nc(-c4ccc(S(=O)(=O)N(C)C)cc4)n3n2)cc1 | 93.8% |
| O=C(N/N=C\c1ccc([N+](=O)[O-])cc1)c1ccc2nc(-c3ccc(Br)cc3)[nH]c2c1 | 9.87% (active) |
| CN(C)S(=O)(=O)c1ccc(-c2nc(C(Cl)Cl)nc3cc(-c4ccccc4)nn23)cc1 | 89.5% |
| OCC(Nc1ncnc2ccc(-c3cnc4cnccn34)cc12)c1ccccc1 (stereo not given) | 28.4% |
| COc1ccc(/C=N/N=C(/c2ccccc2)c2ccc3nc(-c4ccc(Cl)cc4)[nH]c3c2)cc1 | 63.5% |
| CCN(CC)S(=O)(=O)c1ccc(-c2nc(C(Cl)Cl)nc3cc(C)nn23)cc1 | 60.9% |
| CN(C)CCNc1ccc2ncc(C#Cc3cncc(C(=O)Nc4ccc(CN5CCN(C)CC5)c(C(F)(F)F)c4)c3)n2n1 | 78.7% |
| COc1ccc(-c2nc(C#N)c(N3CCC(S(=O)(=O)N4CCOCC4)CC3)o2)cc1 | 96.9% |
| COc1ccc(OC)c(CCn2cncc2-c2c[nH]c3ccc(Cl)cc23)c1 | 20.1% |
| NC(=O)c1c(NC(=O)c2ccc(C(F)(F)F)cc2)sc2c1CCC(=O)C2 | -28.9% (active) |
| CN1CCN(c2ccc(Nc3nc(NCCNC(=O)c4ccccc4)c4sccc4n3)cc2)CC1 | 18.1% |
| Cc1ccc(S(=O)(=O)NCCCNc2nc(Nc3ccc(N4CCN(C)CC4)cc3)nc3ccsc23)cc1 | 17.2% |
| COc1ccc(/C(=N\N=C(N)N)c2ccc(Cl)cc2)cc1OC | 68% |
| CCOC(=O)c1cccnc1Nc1ccc(NC(=O)Nc2ccc(Cl)c(C(F)(F)F)c2)cc1 | -1.09% (active) |
| O=C1[C@@H]2Cc3c([nH]c4ccccc34)[C@H](c3ccc(Cl)cc3)N2C(=O)CN1C1CCN(Cc2ccccc2)CC1 | 74.5% |
| CC1=Cc2ccccc2OC12C=Cc1ccccc1O2 (stereo not given) | 81.8% |
| C#CCOc1cccc(/C(N)=N/C(N)=N/c2nc3ccccc3s2)c1 | 72.3% |
| CC(Nc1ncnc2ccc(-c3cnc(N)nc3)cc12)c1ccccc1 (stereo not given) | 12.2% |
